{"source": "the supplement of paper PMC3414501", "note": "Counter-ions that a name gives are not always drawn."}
{"tested_on": "S. cerevisiae AD1-9 (efflux-pump deficient), vegetative growth in YPD", "experiment": "growth sensitivity score (doubling time z-score vs DMSO controls); higher = slower growth, strongly negative scores also mark growth inhibition (complete suppression), active = hit call of the paper; in the data active = 2 or more and inactive = the rest", "method_in_brief": "(§1)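 Yeast (Saccharomyces cerevisiae BY4741 and AD1-9) was grown in rich medium in microtiter plates from a starting OD600 of 0.065, with optical density read every 15 min over 24 hours. The growth sensitivity score was the difference between compound and solvent-only means, divided by the solvent-only standard deviation. Every experiment had eight solvent-only wells.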"}
{"smiles": "CC[C@@H]1C(=O)OC[C@@H]1Cc1cncn1C", "note": "[Pilocarpine hydrochloride] (stock concentration (mM, diluted 1:100): 10)", "growth sensitivity score": "0.16 (inactive)"}
{"smiles": "CC(=O)O[C@]1(C(C)=O)CC[C@H]2[C@@H]3C=C(C)C4=CC(=O)CC[C@]4(C)[C@H]3CC[C@@]21C", "note": "[Megestrol acetate] (stock concentration (mM, diluted 1:100): 10)", "growth sensitivity score": "38.5 (active)"}
{"smiles": "CN1CCN(c2c(F)cc3c(=O)c(C(=O)O)cn4c3c2SCC4)CC1", "note": "[Rufloxacin hydrochloride] (stock concentration (mM, diluted 1:100): 10)", "growth sensitivity score": "17.4 (active)"}
{"smiles": "NC(N)=Nc1nc(CSCC/C(N)=N/S(N)(=O)=O)cs1", "note": "[Famotidine] (stock concentration (mM, diluted 1:100): 10)", "growth sensitivity score": -2.06}
{"smiles": "OCCOCCN1CCN(C2=Nc3ccccc3Sc3ccccc32)CC1", "note": "[Quetiapine hemifumarate] (stock concentration (mM, diluted 1:100): 7.7)", "growth sensitivity score": "0.31 (inactive)"}
{"smiles": "O=c1n(CCCN2CCN(c3cccc(Cl)c3)CC2)nc2ccccn12", "note": "[Trazodone hydrochloride] (stock concentration (mM, diluted 1:100): 10)", "growth sensitivity score": -3.23}
{"smiles": "O=C1CC[C@@H](C(=O)N2CSC[C@H]2C(=O)O)N1", "note": "[Pidotimod] (stock concentration (mM, diluted 1:100): 10)", "growth sensitivity score": "0.59 (inactive)"}
{"smiles": "COC(=O)C1=C(C)NC(C)=C(C(=O)OC2CCCN(Cc3ccccc3)C2)C1c1cccc([N+](=O)[O-])c1", "note": "(stereo not given) [Benidipine hydrochloride] (stock concentration (mM, diluted 1:100): 6)", "growth sensitivity score": -3.4}
{"smiles": "CC(Oc1c(Cl)cccc1Cl)C1=NCCN1", "note": "(stereo not given) [Lofexidine hydrochloride] (stock concentration (mM, diluted 1:100): 10)", "growth sensitivity score": "-0.79 (inactive)"}
{"smiles": "Cc1[nH]c(=O)c(C#N)cc1-c1ccncc1", "note": "[Milrinone] (stock concentration (mM, diluted 1:100): 10.1)", "growth sensitivity score": -2.83}
{"smiles": "CO[C@H]1/C=C/O[C@@]2(C)Oc3c(C)c(O)c4c(O)c(c5c(nc6cc(C)ccn65)c4c3C2=O)NC(=O)/C(C)=C\\C=C\\[C@H](C)[C@H](O)[C@@H](C)[C@@H](O)[C@@H](C)[C@H](OC(C)=O)[C@@H]1C", "note": "[Rifaximin] (stock concentration (mM, diluted 1:100): 10)", "growth sensitivity score": "-1.56 (inactive)"}
{"tested_on": "S. cerevisiae BY4741 (wild-type), vegetative growth in YPD", "experiment": "growth sensitivity score (doubling time z-score vs DMSO controls); higher = slower growth, strongly negative scores also mark growth inhibition (complete suppression), active = hit call of the paper", "method_in_brief": "as §1"}
{"smiles": "CN1CCCC(n2nc(Cc3ccc(Cl)cc3)c3ccccc3c2=O)CC1", "note": "(stereo not given) [Azelastine hydrochloride] (stock concentration (mM, diluted 1:100): 9.1)", "growth sensitivity score": "0.19 (inactive)"}
{"smiles": "CN1[C@@H]2CC[C@H]1C[C@@H](OC(=O)c1c[nH]c3ccccc13)C2", "note": "[Tropisetron hydrochloride] (stock concentration (mM, diluted 1:100): 7.7)", "growth sensitivity score": "-0.89 (inactive)"}
{"smiles": "O=C(O)c1cc(/N=N/c2ccc(S(=O)(=O)Nc3ccccn3)cc2)ccc1O", "note": "[Sulfasalazine] (stock concentration (mM, diluted 1:100): 10)", "growth sensitivity score": -2.26}
{"smiles": "Nc1nc(O)c2ncn(CCC(CO)CO)c2n1", "note": "[Penciclovir] (stock concentration (mM, diluted 1:100): 10)", "growth sensitivity score": "-0.88 (inactive)"}
{"smiles": "O=C(c1ccccc1)c1ccc2n1CCC2C(=O)O", "note": "(stereo not given) [Toradol] (stock concentration (mM, diluted 1:100): 6.8)", "growth sensitivity score": "0.91 (inactive)"}
{"smiles": "OC[C@H]1O[C@@H](n2cnc3c(N[C@H]4CCC[C@@H]4O)ncnc32)[C@@H](O)C1O", "note": "(stereo not given in full) (stock concentration (mM, diluted 1:100): 10)", "growth sensitivity score": "-0.79 (inactive)"}
{"smiles": "CC(C)c1nc(CN(C)C(=O)N[C@H](C(=O)N[C@@H](Cc2ccccc2)C[C@H](O)[C@H](Cc2ccccc2)NC(=O)OCc2cncs2)C(C)C)cs1", "note": "[Ritonavir] (stock concentration (mM, diluted 1:100): 10)", "growth sensitivity score": "-0.97 (inactive)"}
{"smiles": "COc1cc(C(=O)NS(=O)(=O)c2ccccc2C)ccc1Cc1cn(C)c2ccc(NC(=O)OC3CCCC3)cc12", "note": "[Zafirlukast] (stock concentration (mM, diluted 1:100): 10)", "growth sensitivity score": "-1.75 (inactive)"}
{"smiles": "CCOC(=O)O[C@]1(C(=O)OCCl)CC[C@H]2[C@@H]3CCC4=CC(=O)C=C[C@]4(C)[C@H]3[C@@H](O)C[C@@]21C", "note": "[Loteprednol etabonate] (stock concentration (mM, diluted 1:100): 10)", "growth sensitivity score": "0.91 (inactive)"}
{"smiles": "C[C@@H]1C[C@H]2[C@@H]3CCC4=CC(=O)C=C[C@]4(C)[C@@]3(F)[C@@H](O)C[C@]2(C)[C@H]1C(=O)CO", "note": "[Desoximetasone] (stock concentration (mM, diluted 1:100): 10)", "growth sensitivity score": "1.97 (inactive)"}
{"smiles": "Nc1nc(N)nc(-c2cc(Cl)ccc2Cl)n1", "note": "[Irsogladine maleate] (stock concentration (mM, diluted 1:100): 6.9)", "growth sensitivity score": "-1.26 (inactive)"}
{"smiles": "CCOC(=O)c1ccc(OC(=O)CCCCCNC(=N)N)cc1", "note": "[Gabexate mesylate] (stock concentration (mM, diluted 1:100): 7.7)", "growth sensitivity score": "1.03 (inactive)"}
{"smiles": "CC(C)(C)NC(=O)[C@@H]1C[C@@H]2CCCC[C@@H]2CN1C[C@@H](O)[C@H](Cc1ccccc1)NC(=O)[C@H](CC(N)=O)NC(=O)c1ccc2ccccc2n1", "note": "[Saquinavir mesylate] (stock concentration (mM, diluted 1:100): 8.8)", "growth sensitivity score": "2.5 (active)"}
{"smiles": "CC(CCCCC(=O)Nc1ccc(C(F)(F)F)cc1)NCCc1cnc[nH]1", "note": "(stereo not given) (stock concentration (mM, diluted 1:100): 10)", "growth sensitivity score": "-0.06 (inactive)"}
{"smiles": "CO[C@H]1/C=C/O[C@@]2(C)Oc3c(C)c(O)c4c(O)c(c(/C=N/N5CCN(C6CCCC6)CC5)c(O)c4c3C2=O)NC(=O)/C(C)=C\\C=C\\[C@H](C)[C@H](O)[C@@H](C)[C@@H](O)[C@@H](C)[C@H](OC(C)=O)[C@@H]1C", "note": "[Rifapentine] (stock concentration (mM, diluted 1:100): 10)", "growth sensitivity score": "0.15 (inactive)"}
{"smiles": "O=C(CCCN1CCC(O)(c2ccc(Cl)cc2)CC1)c1ccc(F)cc1", "note": "[Haloperidol] (stock concentration (mM, diluted 1:100): 10)", "growth sensitivity score": "5.41 (active)"}
{"smiles": "C#C[C@]1(O)CC[C@H]2[C@@H]3CCc4cc(OC)ccc4[C@H]3CC[C@@]21C", "note": "[Mestranol] (stock concentration (mM, diluted 1:100): 10)", "growth sensitivity score": "0.8 (inactive)"}
{"smiles": "CC(=O)[C@@]1(O)CC[C@H]2[C@@H]3C[C@H](C)C4=CC(=O)CC[C@]4(C)[C@H]3CC[C@@]21C", "note": "[Medroxyprogesterone] (stock concentration (mM, diluted 1:100): 10)", "growth sensitivity score": "-0.01 (inactive)"}
{"smiles": "CN(C)CC[C@@H](c1ccc(Cl)cc1)c1ccccn1", "note": "[Dexchlorpheniramine maleate] (stock concentration (mM, diluted 1:100): 7)", "growth sensitivity score": "0.54 (inactive)"}
{"smiles": "COCC1=C(C(=O)OC(C)OC(=O)OC(C)C)N2C(=O)[C@@H](NC(=O)/C(=N\\OC)c3csc(N)n3)[C@H]2SC1", "note": "(stereo not given in full) [Cefpodoxime proxetil] (stock concentration (mM, diluted 1:100): 7.7)", "growth sensitivity score": "-1.13 (inactive)"}
{"smiles": "CC(C(=O)O)c1ccc(-c2ccccc2)c(F)c1", "note": "(stereo not given) [Flurbiprofen] (stock concentration (mM, diluted 1:100): 11.4)", "growth sensitivity score": "0.01 (inactive)"}
{"smiles": "C[C@@H]1O[C@@H](OC[C@H]2O[C@@H](Oc3c(-c4ccc(O)c(O)c4)oc4cc(O)cc(O)c4c3=O)[C@H](O)[C@@H](O)[C@@H]2O)[C@H](O)[C@H](O)[C@H]1O", "note": "[Rutin] (stock concentration (mM, diluted 1:100): 10)", "growth sensitivity score": -2.67}
{"smiles": "CC(C)Oc1ccc2c(=O)c(-c3ccccc3)coc2c1", "note": "[Ipriflavone] (stock concentration (mM, diluted 1:100): 10)", "growth sensitivity score": "-0.15 (inactive)"}
{"smiles": "CC(C)(C)NC(=O)[C@@H]1CN(Cc2cccnc2)CCN1C[C@@H](O)C[C@@H](Cc1ccccc1)C(=O)N[C@H]1c2ccccc2C[C@H]1O", "note": "[Indinavir sulphate] (stock concentration (mM, diluted 1:100): 8.6)", "growth sensitivity score": "0 (inactive)"}
{"smiles": "Clc1ccc(CO/N=C(\\Cn2ccnc2)c2ccc(Cl)cc2Cl)c(Cl)c1", "note": "[Oxiconazole nitrate] (stock concentration (mM, diluted 1:100): 10)", "growth sensitivity score": "66.3 (active)"}
{"smiles": "CC[C@@H]1C(=O)OC[C@@H]1Cc1cncn1C", "note": "[Pilocarpine hydrochloride] (stock concentration (mM, diluted 1:100): 10)", "growth sensitivity score": "0.72 (inactive)"}
{"smiles": "CC(=O)O[C@]1(C(C)=O)CC[C@H]2[C@@H]3C=C(C)C4=CC(=O)CC[C@]4(C)[C@H]3CC[C@@]21C", "note": "[Megestrol acetate] (stock concentration (mM, diluted 1:100): 10)", "growth sensitivity score": "1.27 (inactive)"}
{"smiles": "CN1CCN(c2c(F)cc3c(=O)c(C(=O)O)cn4c3c2SCC4)CC1", "note": "[Rufloxacin hydrochloride] (stock concentration (mM, diluted 1:100): 10)", "growth sensitivity score": "-0.18 (inactive)"}
{"smiles": "NC(N)=Nc1nc(CSCC/C(N)=N/S(N)(=O)=O)cs1", "note": "[Famotidine] (stock concentration (mM, diluted 1:100): 10)", "growth sensitivity score": "-0.98 (inactive)"}
